The supplement of paper PMC6805474

Legend:
[1] = test system: Schistosoma mansoni schistosomula (LE); experiment: XTT viability relative to DMSO control; higher = more viable (less active); settings: 72 h; 10 µM
Experimental: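 XTT/PMS was then added for a further 24 h (72 h total) and A450 was read. % viability = (sample - heat-killed control)/(DMSO control - heat-killed control) x 100, from duplicate wells in two independent experiments.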

[2] = test system: Schistosoma mansoni schistosomula (NMRI); experiment: phenotypic severity score (0-4); higher = more antischistosomal effect, active = 2 or more; settings: 10 µM
[3] = test system: Schistosoma mansoni schistosomula (Liberian); experiment: drug effect (1 - score/DMSO control score) (fraction); higher = more antischistosomal effect, active = 0.5 or more; extreme values may be limits of the assay; settings: 10 µM
Outline: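 A plate was valid only if its 0.1% DMSO wells averaged a score of at least 2. Those wells ran beside duplicate wells in which 50 Liberian-strain Schistosoma mansoni schistosomula each, transformed mechanically from cercariae and pre-incubated at least 12 h, met 10 µM compound in Medium 199 with 5% FCS at 37 °C, 5% CO2. Scoring was visual at 10× at 24, 48 and 72 h, from 3 (normal) to 0 (dead) in quarter-point steps. Drug effect was derived from the mean test-well score against the mean DMSO-well score, with negatives set to zero.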
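For phenotypic severity score (0-4) in this document: visual microscopic scoring of shape, motility and density changes versus 0.5% DMSO solvent controls, one point per descriptor, degeneracy or death scored 4, mean of duplicate wells.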

Row | SMILES | XTT viability [1] | phenotypic severity score ([2]; 24 h) | phenotypic severity score ([2]; 48 h) | phenotypic severity score ([2]; 72 h) | drug effect ([3]; 24 h) | drug effect ([3]; 48 h) | drug effect ([3]; 72 h)
1 | O=C(NCc1cc(Cl)cc(Cl)c1)c1c(C(F)(F)F)nc2ccccn12 | 93.7% | 0 (inactive) | 1 (inactive) | 0 (inactive) | 0.158 (inactive) | 0.333 (inactive) | 0.312 (inactive)
2 | CC1(C)Cc2c(c(N3CCOCC3)nc3snc(Br)c23)CO1 | 71.5% | 0 (inactive) | 0 (inactive) | 0 (inactive) | 0.0455 (inactive) | 0.1 (inactive) | 0.105 (inactive)
3 | COc1ccc(C2(C(=O)Nc3ccc(Br)cc3)CCCC2)cc1 | 91% | 0 (inactive) | 0 (inactive) | 1 (inactive) | 0.25 (inactive) | 0.389 (inactive) | 0.5 (active)
4 | C[C@]1(O)C[C@@H](c2nc(-c3ccc4ccc(-c5ccccc5)nc4c3)c3c(N)nccn32)C1 | 64% | 0 (inactive) | 0 (inactive) | 0 (inactive) | 0.05 (inactive) | 0.027 (inactive) | 0.111 (inactive)
5 | Cc1ccccc1C(=O)N1N=C(Nc2ccccc2)SC1(C)C | 88.7% | 1 (inactive) | 2 (active) | 0 (inactive) | 0.0455 (inactive) | 0.1 (inactive) | 0.158 (inactive)
6 | COc1ccccc1C(C)NCC(=O)Nc1cc(C(F)(F)F)ccc1Cl (centres undefined) | 67.7% | 0 (inactive) | 0 (inactive) | 0 (inactive) | 0.15 (inactive) | 0.135 (inactive) | 0.278 (inactive)
7 | NC(=O)c1cc(-c2ccsc2)ccc1OCCOc1ccccc1 | 89.5% | 0 (inactive) | 0 (inactive) | 0 (inactive) | 0.158 (inactive) | 0.111 (inactive) | < 0 (inactive)
8 | COc1ccc(-c2cnc3ccc(N4CCCC4)nn23)cc1OC | 60.5% | 2 (active) | 4 (active) | 4 (active) | 0.784 (active) | 0.944 (active) | 1 (active)
9 | CC(C)(C)OC(=O)N1CCC(Cn2nc(-c3cnc4ccccc4c3)c3c(N)ncnc32)CC1 | 125% | 1 (inactive) | 4 (active) | 4 (active) | 0.405 (inactive) | 0.444 (inactive) | 0.688 (active)
10 | COc1ccc2nccc(NC(=O)C3CCN(CCc4ccc(Cl)cc4)CC3)c2n1 | 77.2% | 0 (inactive) | 0 (inactive) | 0 (inactive) | 0.05 (inactive) | 0.0556 (inactive) | 0.111 (inactive)
11 | COc1cc(C2=NCCN2)ccc1-c1cn(-c2cccc(C3=NCCN3)c2)nn1 | 72.8% | 1 (inactive) | 0 (inactive) | 0 (inactive) | 0.25 (inactive) | 0.297 (inactive) | 0.394 (inactive)
12 | CN1CCCN(C(c2ccccc2)c2ccc(Cl)cc2)CC1 (centres undefined) | 67.9% | 0 (inactive) | 0 (inactive) | 0 (inactive) | 0.455 (inactive) | 0.05 (inactive) | 0.263 (inactive)
13 | O=S(=O)(c1ccc(Cl)cc1)N1CCN(C(=S)NCc2ccco2)CC1 | 75.2% | 1 (inactive) | 0 (inactive) | 0 (inactive) | 0.05 (inactive) | 0.0811 (inactive) | 0.111 (inactive)
14 | CC(C)c1ncc(-c2ccncc2)c([C@H]2CC[C@H](CNC(=O)c3cccnc3)CC2)n1 | 94% | 0 (inactive) | 0 (inactive) | 0 (inactive) | 0.05 (inactive) | 0.0811 (inactive) | 0.111 (inactive)
15 | CCn1cnc2c(Nc3cc(F)cc(F)c3)nc(C#N)nc21 | 97.7% | 4 (active) | 4 (active) | 4 (active) | 0.351 (inactive) | 0.889 (active) | 0.75 (active)
16 | CCN(CC)S(=O)(=O)c1ccc(C(=O)Nc2cc(C)nn2-c2nc(C)c(C)c(=O)[nH]2)cc1 | 80.6% | 0 (inactive) | 0 (inactive) | 0 (inactive) | 0.1 (inactive) | < 0 (inactive) | < 0 (inactive)
17 | CC(=O)NC[C@@H]1CN(c2ccc(N3CCOCC3)c(F)c2)C(=O)O1 | 94.2% | 0 (inactive) | 0 (inactive) | 0 (inactive) | 0.227 (inactive) | 0.2 (inactive) | 0.182 (inactive)
18 | O=C(c1cc2ccccc2o1)N1CCN(Cc2ccc3c(c2)OCO3)CC1 | 110% | 0 (inactive) | 0 (inactive) | 0 (inactive) | 0.182 (inactive) | 0.15 (inactive) | 0.236 (inactive)
19 | c1coc(CNc2nc(N3CCCCC3)nc3ccccc23)c1 | 99.5% | 3 (active) | 2 (active) | 4 (active) | 1 (active) | 1 (active) | 1 (active)
20 | CN1CCC(c2cc(-c3ccncc3)c(-c3ccc(F)cc3)[nH]2)CC1 | 94.6% | 0 (inactive) | 0 (inactive) | 0 (inactive) | < 0 (inactive) | 0.0556 (inactive) | 0.111 (inactive)
21 | NCCCC(N)(C(=O)O)C(F)F (centres undefined) | 87.1% | 0 (inactive) | 0 (inactive) | 0 (inactive) | 0.15 (inactive) | 0.135 (inactive) | 0.222 (inactive)

Row | SMILES | XTT viability [1] | phenotypic severity score ([2]; 24 h) | phenotypic severity score ([2]; 48 h) | phenotypic severity score ([2]; 72 h) | drug effect ([3]; 24 h) | drug effect ([3]; 48 h) | drug effect ([3]; 72 h)
22 | Brc1cncc(-c2cc(NCCCn3ccnc3)nc(-c3ccccc3)n2)c1 | 12.9% | 1 (inactive) | 4 (active) | 4 (active) | 0.273 (inactive) | 0.65 (active) | 0.673 (active)
23 | N=C(N)c1ccc(-c2cc(-c3ccccc3)on2)cc1 | 91.6% | 2 (active) | 1 (inactive) | 0 (inactive) | 0.182 (inactive) | 0.65 (active) | 0.455 (inactive)
24 | c1ccc(Oc2ccc(-c3cc(CN4CCOCC4)[nH]n3)cc2)cc1 | 85.9% | 0 (inactive) | 0 (inactive) | 0 (inactive) | 0.0455 (inactive) | 0.05 (inactive) | 0.158 (inactive)
25 | CNc1nnc(Sc2cnn(-c3ccccc3)c(=O)c2Cl)s1 | -5.83% | 4 (active) | 4 (active) | 4 (active) | 1 (active) | 1 (active) | 1 (active)
26 | N#Cc1nc(-c2ccccc2F)oc1NCCc1ccccc1 | 94% | 0 (inactive) | 0 (inactive) | 0 (inactive) | 0.2 (inactive) | 0.111 (inactive) | 0.125 (inactive)
27 | O=C(NC1CC1)c1ccc(CSCc2ccccc2Cl)o1 | 114% | 1 (inactive) | 0 (inactive) | 1 (inactive) | 0.405 (inactive) | 0.444 (inactive) | 0.562 (active)
28 | COc1cc(-c2cc(-c3ccc(S(C)(=O)=O)cc3)cnc2N)ccc1O | 139% | 2 (active) | 1 (inactive) | 1 (inactive) | 0.1 (inactive) | 0.189 (inactive) | 0.152 (inactive)
29 | Nc1nccc2ccc(Oc3ccncc3)cc12 | 152% | 0 (inactive) | 0 (inactive) | 0 (inactive) | 0.1 (inactive) | 0.222 (inactive) | 0.375 (inactive)
30 | O=C(C1CCN(c2cc(-n3cccc3)ncn2)CC1)N1CCc2ccccc2C1 | 96.4% | 0 (inactive) | 0 (inactive) | 1 (inactive) | 0.05 (inactive) | 0.111 (inactive) | 0.333 (inactive)
31 | O=C([C@@H](c1ccc(Cl)cc1)c1cccnc1)N1CCN(c2ccc(C(F)(F)F)cc2)CC1 | 46.8% | 0 (inactive) | 2 (active) | 4 (active) | 0.75 (active) | 0.722 (active) | 0.75 (active)
32 | O=C(NCCN1CCCC1)c1cc(NCCN2CCOCC2)nc2ccc(Cl)cc12 | 146% | 0 (inactive) | 0 (inactive) | 0 (inactive) | 0.15 (inactive) | 0.222 (inactive) | 0.438 (inactive)
33 | CCN(CC)C(=O)N1CCN(C)CC1 | 95.5% | 0 (inactive) | 0 (inactive) | 0 (inactive) | 0.15 (inactive) | 0.222 (inactive) | 0.375 (inactive)
34 | CCc1ccc(C(NCc2nc(N)nc(N(C)C)n2)C(C)C)cc1 (centres undefined) | 99.2% | 0 (inactive) | 0 (inactive) | 0 (inactive) | < 0 (inactive) | < 0 (inactive) | 0.111 (inactive)
35 | CC(Oc1cccc(Cl)c1)C(=O)Nc1ccc2oc(-c3ccncc3)nc2c1 (centres undefined) | 109% | 1 (inactive) | 0 (inactive) | 0 (inactive) | 0.318 (inactive) | 0.45 (inactive) | 0.564 (active)
36 | O=C(Nc1ccc(N2CCNCC2)cc1)c1ccn2ncc(-c3cccc(Cl)c3)c2n1 | 7.7% | 2 (active) | 4 (active) | 4 (active) | 0.73 (active) | 0.778 (active) | 0.938 (active)
37 | Cc1cc(OCC(=O)NCc2ccccc2)c2cc(Br)ccc2n1 | 111% | 0 (inactive) | 0 (inactive) | 0 (inactive) | 0.1 (inactive) | 0.0556 (inactive) | 0.0625 (inactive)
38 | CCCCc1ccc(C(=O)Nc2nccc3ccccc23)nc1 | 94.2% | 1 (inactive) | 0 (inactive) | 1 (inactive) | 0.1 (inactive) | 0.167 (inactive) | 0.188 (inactive)
39 | CC(C)(C)C1CCC(CC2=C(O)C(=O)c3ccccc3C2=O)CC1 (centres undefined) | 71.7% | 3 (active) | 2 (active) | 2 (active) | 0.2 (inactive) | 0.189 (inactive) | 0.278 (inactive)
40 | Cc1cc(C)c2cc(C(=O)NC3CCCCCCC3)[nH]c2c1 | 124% | 0 (inactive) | 1 (inactive) | 0 (inactive) | 0.316 (inactive) | 0.333 (inactive) | 0.438 (inactive)
41 | CC(=O)N1CCN(c2ccc(Oc3ccc(Cl)cc3O)cc2)CC1 | 89.7% | 0 (inactive) | 0 (inactive) | 0 (inactive) | 0.1 (inactive) | 0.027 (inactive) | 0.0303 (inactive)
42 | O=C(Nc1ccc(F)c(-c2nc3cc(-c4ccccc4)cnc3[nH]2)c1)N1CCCC1 | 111% | 0 (inactive) | 4 (active) | 4 (active) | 0.676 (active) | 0.667 (active) | 0.875 (active)
